Results published in PubChem BioAssay (NCI).
This is part of a sample that, as a whole, favours compounds with a hit. Of some 79,000 tested, about 15% had one in any assay. Values without a mark were called inactive. Active and inactive are the calls of the source. Rule as the data show it: active = growth inhibition above about 70%; inactive = the rest.

Tests used:
[1] = NCI Yeast Anticancer Drug Screen. Data for the rad50 strain (AID 155);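 also: 0% = growth of vehicle-only cultures of the same strain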; details: S. cerevisiae rad50 strain growth inhibition, hits give high values
Summary of the method: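 Inhibition values express reduced yeast growth in compound-treated cultures relative to vehicle-treated controls.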

[2] = NCI Yeast Anticancer Drug Screen. Data for the mec2-1 strain (AID 157); details: S. cerevisiae mec2-1 strain, hits give high values
Summary of the method: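 Mutant yeast (mec2-1) grown with compound; growth inhibition relative to vehicle control reported.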

[3] = NCI Yeast Anticancer Drug Screen. Data for the sgs1 mgt1 strain (AID 161);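 also: 0% = growth of cultures given vehicle only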; details: S. cerevisiae sgs1 mgt1 strain, hits give high values
Summary of the method: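 Growth of a repair-deficient yeast mutant was monitored after compound treatment and expressed as inhibition relative to vehicle-treated cultures.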

[4] = NCI Yeast Anticancer Drug Screen. Data for the cln2 rad14 strain (AID 165);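 also: 0% = growth equal to vehicle treated cultures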; details: S. cerevisiae cln2 rad14 strain, hits give high values
Summary of the method: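 Readout is yeast growth inhibition versus vehicle-treated controls, using a strain with cln2 and rad14 alterations exposed to compound.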

[5] = NCI Yeast Anticancer Drug Screen. Data for the bub3 strain (AID 167); details: S. cerevisiae bub3 mutant strain, hits give high values
Summary of the method: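 Steps: expose the mutant yeast strain to compound; grow alongside vehicle-treated cultures; measure growth; express inhibition against the vehicle cultures.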

[6] = NCI Yeast Anticancer Drug Screen. Data for the mlh1 rad18 strain (AID 175); details: S. cerevisiae mlh1 rad18 strain growth inhibition, hits give high values
Summary of the method: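 Genetically defined yeast (DNA repair-deficient) exposed to compounds; growth inhibition determined relative to vehicle.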

[7] = at 5.0 µM (retest, dose inferred, filed as 0.5)
[8] = at 50.0 µM (retest, dose inferred, filed as 5.0)

| Structure (SMILES) | growth inhibition [1, 7] | growth inhibition [1, 8] | growth inhibition ([1]; at 50.0 µM) | growth inhibition [2, 7] | growth inhibition [2, 8] | growth inhibition ([2]; at 50.0 µM) | growth inhibition [3, 7] | growth inhibition [3, 8] | growth inhibition ([3]; at 50.0 µM) | growth inhibition [4, 7] | growth inhibition [4, 8] | growth inhibition ([4]; at 50.0 µM) | growth inhibition [5, 7] | growth inhibition [5, 8] | growth inhibition ([5]; at 50.0 µM) | growth inhibition [6, 7] | growth inhibition [6, 8] | growth inhibition ([6]; at 50.0 µM) |
| --- | --- | --- | --- | --- | --- | --- | --- | --- | --- | --- | --- | --- | --- | --- | --- | --- | --- | --- |
| N#CC(C#N)=c1c2nsnc2c(=C(C#N)C#N)c2nsnc12 | 71% (active) | 88% (active) | -9.1% | 19% | 82% (active) | -1.6% | 52% | 90% (active) | -9.75% | 55% | 83% (active) | -47.7% | 60% | 91% (active) | -14.2% | 36% | 87% (active) | 7.45% |
| CC(C)(C)c1ccc(Br)c(CCC(=O)NO)c1 | -2% | 94% (active) | 97% (active) | -1% | 98% (active) | 98.6% (active) | -15% | 96% (active) | 97% (active) | -3% | 91% (active) | 98.7% (active) | -1% | 96% (active) | 97.7% (active) | 9% | 98% (active) | 97.8% (active) |
| O=C1C(C=NC(=S)c2ccccc2)=C(O)c2ccccc21 | 22% | 72% (active) | -13.8% | 23% | 68% | -12.1% | 33% | 68% | 2.35% | 20% | 48% | 10.1% | 31% | 81% (active) | -4.7% | 32% | 87% (active) | 6.45% |
| CCCCCCCN(CCCCCCC)CC(O)Cc1cc2c(c3ccccc13)CCCC2 (stereo unspecified) | 6% | 97% (active) | 98.8% (active) | 17% | 98% (active) | 94.7% (active) | 36% | 98% (active) | 99.5% (active) | 4% | 97% (active) | 98.7% (active) | 3% | 96% (active) | 94.7% (active) | 24% | 97% (active) | 98% (active) |
| CCCCCCC(O)(CCCCCC)CCCCCC | -1% | -34% | 83.3% (active) | -3% | -34% | 32.8% | -3% | -31% | 42.8% | 1% | -41% | 23.9% | 0% | -12% | 5.3% | 1% | -31% | 44.1% |
| Oc1c(Cl)cc(Cl)cc1Br | -4% | 83% (active) | 90.2% (active) | 5% | 96% (active) | 97.4% (active) | 3% | 72% (active) | 96.7% (active) | 0% | 91% (active) | 54.5% | -7% | 78% (active) | 84.7% (active) | -2% | 91% (active) | 88.1% (active) |
| Cc1ccc(/[N+]([O-])=C/c2ccccc2)cc1 | -2% | -23% | 98.2% (active) | 4% | -17% | 99.2% (active) | -13% | -2% | 95.7% (active) | -46% | -25% | 52.8% | -12% | 13% | 99% (active) | -27% | -20% | 79.2% (active) |
| CCc1nc(N)nc(N)c1-c1ccc(NCCc2ccccc2)c([N+](=O)[O-])c1 | 13% | 16% | 25.9% | 9% | 8% | -2.75% | 17% | 19% | 5.15% | 7% | 6% | 9.75% | 13% | 15% | 14.4% | 7% | 19% | 24.9% |
| CN(C)CC/C(=N\Nc1ccc(Cl)c(Cl)c1)c1ccccc1 | 88% (active) | 99% (active) | 99.5% (active) | 69% | 100% (active) | 97.9% (active) | 98% (active) | 100% (active) | 99.6% (active) | 34% | 99% (active) | 99.5% (active) | 82% (active) | 100% (active) | 99.6% (active) | 95% (active) | 99% (active) | 99.2% (active) |
| Oc1cc(F)ccc1-c1ccc(F)cc1 | -5% | 98% (active) | 72.5% (active) | 20% | 99% (active) | 85% (active) | 13% | 97% (active) | 47.4% | -9% | 98% (active) | 60.3% | -12% | 99% (active) | 75.7% (active) | -6% | 98% (active) | 84.7% (active) |
| Cc1[nH]c2c(C)c3c([nH]c4ccc(Cl)cc43)c(C)c2c(=O)c1C | -8% | 12% | 61.1% | -24% | 0% | 14.2% | -14% | 3% | 23.9% | -17% | 6% | 13.7% | -10% | -3% | 8.65% | -19% | -2% | 39.1% |
| Cc1cc(C)[nH]c(=S)n1.[Pt] | -1% | -9% | 8.7% | 0% | -3% | 35.2% | -2% | -5% | 12.2% | 2% | 7% | 81.3% (active) | 2% | -2% | 21.9% | -2% | -7% | 0.5% |
| CCc1cc2c(cc1O)CC[C@@H]1[C@@H]2CC[C@]2(C)[C@@H](O)CC[C@@H]12 | 31% | 96% (active) | 88% (active) | -10% | 99% (active) | 92% (active) | -17% | 96% (active) | 89.3% (active) | 9% | 97% (active) | 91% (active) | -39% | 98% (active) | 49.5% | 3% | 97% (active) | 85.2% (active) |
| COc1ccc(-c2cc(-c3ccco3)c(C#N)c(=S)n2C2OC(CO)C(O)C(O)C2O)cc1 (stereo unspecified) | -8% | 1% | 5.1% | 3% | -12% | 4.3% | -1% | -3% | -15.2% | 15% | 16% | 30.1% | 2% | 7% | -3% | 10% | 20% | 4.1% |
| C=C1C(O)C2(O)OCC34C(CC5C(C)=CC(=O)C(O)C5(C)C23)OC(=O)C(OC(=O)C/C=C/CCCCCCCC)C14 (stereo unspecified) | 85% (active) | 98% (active) | 92.2% (active) | 87% (active) | 99% (active) | 93% (active) | 75% (active) | 99% (active) | 92.8% (active) | 87% (active) | 99% (active) | 92% (active) | 84% (active) | 99% (active) | 91.5% (active) | 93% (active) | 99% (active) | 90.7% (active) |
| N#CCCN(C(=S)Nc1cccc(C(F)(F)F)c1)C1CCCCC1 | -1% | 69% | 75.3% (active) | 3% | 87% (active) | 75% (active) | -1% | 87% (active) | 82.4% (active) | -1% | 46% | 41.1% | 1% | 81% (active) | 76.2% (active) | 1% | 89% (active) | 61.2% |
| CCCCCCCCCCSC(=NCC)NCC | 2% | 99% (active) | 66.9% | 4% | 99% (active) | 49.9% | 51% | 99% (active) | 46.7% | -6% | 99% (active) | 77.3% (active) | 27% | 99% (active) | 59% | 0% | 99% (active) | 99.5% (active) |
| c1ccc(CCNCc2ccco2)nc1 | -2% | -5% | 42.5% | -7% | -20% | 0.6% | -7% | -26% | -21.2% | -18% | -91% | 23.6% | 3% | -2% | -24.3% | -7% | -3% | 7.7% |
| CCNC1(C2c3ccccc3-c3ccccc32)c2ccccc2-c2ccccc21 | 13% | 84% (active) | 20% | -17% | 25% | 11.8% | 4% | 84% (active) | 44.1% | -12% | 36% | 18.5% | -4% | 71% (active) | 58.4% | 30% | 74% (active) | 37% |
| N#CC1CCC(c2ccccc2)(c2ccccc2)C1=O (stereo unspecified) | 5% | 99% (active) | 94.6% (active) | 5% | 99% (active) | 99.7% (active) | 4% | 100% (active) | 99.6% (active) | -2% | 99% (active) | 97.5% (active) | -4% | 98% (active) | 74.3% (active) | -5% | 98% (active) | 99.5% (active) |
| O=[N+]([O-])c1cc(Cc2cc([N+](=O)[O-])c3cccnc3c2O)c(O)c2ncccc12 | 96% (active) | 98% (active) | 98.3% (active) | 89% (active) | 98% (active) | 97.2% (active) | 85% (active) | 98% (active) | 98.4% (active) | 65% | 97% (active) | 93.5% (active) | 73% (active) | 98% (active) | 97.4% (active) | 90% (active) | 97% (active) | 97.8% (active) |
| S=C(Nc1ccccc1)NC1CC2C=CC1CC2 (stereo unspecified) | -9% | -4% | -5% | -11% | -12% | 7.2% | -4% | 2% | 1.6% | -23% | -11% | 31.6% | -4% | 0% | 19.6% | -4% | -13% | 13.2% |
| CC(=O)Nc1cc(Cl)c2c(c1)C(=O)c1ccccc1-2 | 64% | 82% (active) | 91.8% (active) | 34% | 61% | 14.6% | 43% | 77% (active) | 35.6% | 24% | 35% | -23.4% | 14% | 38% | 19.1% | 41% | 79% (active) | 33% |
| COC(=O)c1ccc(CCc2cc(O)ccc2O)cc1 | 58% | 99% (active) | 98.8% (active) | 74% (active) | 100% (active) | 98.5% (active) | 70% (active) | 99% (active) | 98% (active) | 27% | 99% (active) | 88.8% (active) | 52% | 99% (active) | 98.5% (active) | 88% (active) | 99% (active) | 98.8% (active) |
| O=C1C=CC(=O)c2nc3ccccc3nc21 | 5% | 98% (active) | 85.3% (active) | 2% | 99% (active) | 83.2% (active) | 1% | 98% (active) | 50.6% | -1% | 99% (active) | -16.7% | -1% | 98% (active) | 90.1% (active) | 16% | 97% (active) | 91% (active) |
| Cc1c(CNc2ccc(Cl)c(Cl)c2Cl)cnc2nc(N)nc(N)c12 | 40% | 86% (active) | 78.5% (active) | 27% | 53% | 44.5% | 19% | 52% | 64.5% | 34% | 60% | 43.4% | 28% | 46% | 51.5% | 30% | 56% | -36.1% |
| CCOC(=O)[C@@H](F)[C@H](Br)C(=O)OCC | 86% (active) | 99% (active) | 89.2% (active) | 58% | 100% (active) | 93.2% (active) | 75% (active) | 100% (active) | 88.4% (active) | 55% | 100% (active) | 89.2% (active) | 88% (active) | 100% (active) | 84.7% (active) | 80% (active) | 99% (active) | 93.2% (active) |
